PubChem BioAssay AID1159580 (chemical genetic matrix, 2015)
“And” between values parts separate entries of the source, which are not always exact repeats. Equal entries are not always repeated. About 2,000 (36%) of roughly 5,500 compounds were called active. Inconclusive results (about 18%) are left out. Cut-off read from the data, not from the text of the source: active = normalized growth mostly below about 0.91 (no sharp cut-off); inconclusive = no clear call, values can overlap the other calls; inactive = mostly above about 0.92. This is one part of the list.

Assay: chemical genetic growth profiling, strain panel (AID 1159580);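 note: tested at 20 µM; growth read once vehicle control cultures reached saturation at 30 °C; 1 = growth at the plate median or of vehicle wells; lower values mean less growth of the strain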
Conditions: S. cerevisiae deletion strains, growth OD

Measured: normalized growth

NC(=O)CC[C@@H](N)C(=O)O
inactive: locus YAL021C, strain ccr4, hits give low values 1.02 | locus YAL026C, strain drs2, hits give low values 1.05 | locus YAL030W, strain snc1, hits give low values 1.04 | locus YBL061C, strain skt5, hits give low values 1.03 | locus YBR009C, strain hhf1, hits give low values 1.03 | locus YBR021W, strain FUR4, hits give low values 1.04 | locus YBR023C, strain chs3, hits give low values 1.03 | locus YBR171W, strain sec66, hits give low values 1.05 | locus YBR229C, strain ROT2, hits give low values 1.01 | locus YBR231C, strain swc5, hits give low values 1.02 | locus YBR279W, strain paf1, hits give low values 1.02 | locus YCL011C, strain gbp2, hits give low values 1.02 | locus YCL016C, strain dcc1, hits give low values 1.02 | locus YCL029C, strain bik1, hits give low values 1.01 | locus YCL061C, strain MRC1, hits give low values 1.02 | locus YCL069W, strain vba3, hits give low values 1.02 | locus YCR088W, strain abp1, hits give low values 1.03 | locus YDL005C, strain med2, hits give low values 1.04 | locus YDL035C, strain GPR1, hits give low values 1.06 | locus YDL040C, strain nat1, hits give low values 1.02 | locus YDL074C, strain BRE1, hits give low values 1.09 | locus YDL101C, strain DUN1, hits give low values 1.02 | locus YDL185W, strain tfp1, hits give low values 1.01 | locus YDL192W, strain arf1, hits give low values 1.03 | locus YDR001C, strain nth1, hits give low values 1.02 | locus YDR069C, strain doa4, hits give low values 1.03 | locus YDR101C, strain arx1, hits give low values 1.01 | locus YDR137W, strain rgp1, hits give low values 1.06 | locus YDR159W, strain sac3, hits give low values 1.08 | locus YDR162C, strain NBP2, hits give low values 1.05 | locus YDR195W, strain ref2 1.01 | locus YDR297W, strain sur2, hits give low values 1.02 | locus YDR318W, strain mcm21, hits give low values 0.996 | locus YDR334W, strain swr1, hits give low values 1.03 | locus YDR335W, strain msn5, hits give low values 1.04 | locus YDR388W, hits give low values 0.993 | locus YDR392W, strain spt3, hits give low values 0.937 | locus YDR502C, strain sam2, hits give low values 1.02 | locus YEL003W, strain gim4, hits give low values 1.02 | locus YEL037C, strain rad23, hits give low values 1.03 | locus YEL061C, strain CIN8 (second series), hits give low values 1.02 | locus YEL061C, strain CIN8, hits give low values 1.02 | locus YER015W, strain faa2, hits give low values 1.03 | locus YER016W, strain bim1, hits give low values 1.02 | locus YER110C, hits give low values 0.996 | locus YER111C, strain swi4, hits give low values 1.02 | locus YER155C, strain BEM2 (second series), hits give low values 0.971 | locus YER155C, strain BEM2, hits give low values 1.01 | locus YER167W, strain BCK2, hits give low values 1.02 | locus YFR010W, strain ubp6, hits give low values 1.05 | locus YGL078C, strain dbp3, hits give low values 1.03 | locus YGL086W, strain mad1, hits give low values 1.02 | locus YGL167C, strain pmr1, hits give low values 1.04 | locus YGL173C, strain kem1, hits give low values 1.04 | locus YGL227W, strain vid30, hits give low values 1.02 | locus YGL240W, strain doc1, hits give low values 1.02 | locus YGL248W, strain PDE1, hits give low values 1.02 | locus YGL253W, strain hxk2, hits give low values 1.06 | locus YGR078C, strain PAC10, hits give low values 1.04 | locus YGR135W, strain pre9, hits give low values 1.02 | locus YGR252W, strain gcn5, hits give low values 1.14 | locus YHR013C, strain ard1, hits give low values 1.07 | locus YHR027C, strain rpn1, hits give low values 1.04 | locus YHR030C, strain SLT2, hits give low values 1.02 and 1.05 | locus YHR079C, strain IRE1 (second series), hits give low values 0.987 | locus YHR079C, strain IRE1, hits give low values 1.03 | locus YHR094C, strain hxt1, hits give low values 0.984 | locus YHR129C, strain ARP1, hits give low values 1.03 | locus YHR142W, strain chs7, hits give low values 1.05 | locus YHR200W, strain rpn10, hits give low values 1 | locus YIL066C, strain RNR3, hits give low values 1.05 | locus YIL073C, strain SPO22, hits give low values 1.13 | locus YIL125W, strain kgd1, hits give low values 1.02 | locus YIR030C, strain dcg1, hits give low values 0.998 | locus YJL092W, strain hpr5, hits give low values 1.03 | locus YJL095W, strain BCK1 (second series), hits give low values 1.02 | locus YJL095W, strain BCK1, hits give low values 1.05 and 1.04 | locus YJL115W, strain asf1, hits give low values 1.02 | locus YJL129C, strain trk1, hits give low values 1.07 | locus YJL134W, strain LCB3, hits give low values 1.01 | locus YJL154C, strain vps35, hits give low values 1.02 | locus YJL164C, strain tpk1, hits give low values 1.03 | locus YJL166W, strain qcr8, hits give low values 1.04 | locus YJL168C, strain set2, hits give low values 0.989 | locus YJL187C, strain SWE1 (second series), hits give low values 1.03 | locus YJL187C, strain SWE1, hits give low values 1.06 | locus YJR043C, strain POL32, hits give low values 1.04 | locus YJR066W, strain TOR1, hits give low values 1 | locus YKL009W, strain mrt4, hits give low values 1.08 | locus YKL068W, hits give low values 1.02 | locus YKL085W, strain MDH1 (second series), hits give low values 1.01 | locus YKL085W, strain MDH1, hits give low values 1.01 | locus YKL160W, strain elf1, hits give low values 1.02 | locus YKR001C, strain vps1, hits give low values 1.05 | locus YKR026C, strain gcn3, hits give low values 1.03 | locus YKR091W, strain srl3, hits give low values 1.03 | locus YLL001W, strain dnm1, hits give low values 1 | locus YLL026W, hits give low values 1.03 | locus YLL041C, strain sdh2, hits give low values 1.02 | locus YLR027C, strain aat2, hits give low values 1.02 | locus YLR039C, strain RIC1, hits give low values 1.11 | locus YLR058C, strain SHM2, hits give low values 1.02 | locus YLR102C, strain apc9, hits give low values 0.98 | locus YLR113W, strain HOG1, hits give low values 1.02 | locus YLR221C, strain rsa3, hits give low values 1.04 | locus YLR258W, strain gsy2, hits give low values 1.02 | locus YLR262C, strain YPT6 (second series), hits give low values 1.05 | locus YLR262C, strain YPT6, hits give low values 1.1 | locus YLR268W, strain sec22, hits give low values 1.05 | locus YLR320W, strain mms22, hits give low values 1.04 | locus YLR330W, strain CHS5, hits give low values 1.03 | locus YLR342W, strain FKS1 (second series), hits give low values 1.07 | locus YLR342W, strain FKS1, hits give low values 1.03 | locus YLR357W, strain rsc2, hits give low values 1.05 | locus YLR370C, strain arc18, hits give low values 1.03 | locus YLR371W, strain rom2, hits give low values 0.993 | locus YLR384C, strain iki3, hits give low values 1.02 | locus YLR418C, strain cdc73, hits give low values 1.07 | locus YML016C, strain PPZ1, hits give low values 1.01 | locus YML032C, strain rad52, hits give low values 1.02 | locus YML120C, strain ndi1, hits give low values 1.03 | locus YML124C, strain tub3, hits give low values 1.01 | locus YMR058W, strain fet3, hits give low values 1.04 | locus YMR078C, strain ctf18, hits give low values 0.988 | locus YMR125W, strain sto1, hits give low values 1.03 | locus YMR129W, hits give low values 1.02 | locus YMR205C, strain PFK2, hits give low values 1.04 | locus YMR223W, strain ubp8, hits give low values 1.02 | locus YMR231W, strain pep5, hits give low values 1.03 | locus YMR263W, strain SAP30, hits give low values 1.02 | locus YMR307W, strain GAS1, hits give low values 1.13 | locus YNL067W, strain RPL9B, hits give low values 1.03 | locus YNL071W, strain lat1, hits give low values 1.03 | locus YNL153C, strain GIM3, hits give low values 1.02 | locus YNL183C, strain NPR1, hits give low values 1.01 | locus YNL209W, strain ssb2, hits give low values 1.02 | locus YNL233W, strain BNI4, hits give low values 1.03 | locus YNL248C, strain rpa49, hits give low values 1.05 | locus YNL250W, strain rad50, hits give low values 1.03 | locus YNL271C, strain bni1, hits give low values 1.02 | locus YNL298W, strain CLA4, hits give low values 1.02 | locus YNL307C, strain MCK1, hits give low values 0.995 | locus YNL322C, strain KRE1 (second series), hits give low values 1.02 | locus YNL322C, strain KRE1, hits give low values 1.02 | locus YNR049C, strain mso1, hits give low values 1.04 | locus YNR052C, strain pop2, hits give low values 1.03 | locus YOL012C, strain htz1 1.02 | locus YOL147C, strain pex11, hits give low values 1 | locus YOR001W, strain rrp6, hits give low values 1.04 | locus YOR061W, strain CKA2, hits give low values 1.02 | locus YOR069W, strain VPS5, hits give low values 1.01 | locus YOR070C, strain gyp1, hits give low values 1.01 | locus YOR080W, strain dia2, hits give low values 1.03 | locus YOR083W, strain WHI5, hits give low values 1.01 | locus YOR106W, strain vam3, hits give low values 1.06 | locus YOR136W, strain idh2, hits give low values 1.02 | locus YOR144C, strain elg1, hits give low values 1 | locus YOR184W, strain ser1, hits give low values 1.05 | locus YOR231W, strain MKK1, hits give low values 1.03 | locus YOR265W, strain rbl2, hits give low values 1.02 | locus YOR270C, strain vph1, hits give low values 1.1 | locus YOR290C, strain snf2, hits give low values 1.03 | locus YOR316C, strain cot1, hits give low values 0.987 | locus YPL051W, strain arl3, hits give low values 1 | locus YPL078C, strain atp4, hits give low values 1.01 | locus YPL106C, strain sse1, hits give low values 1.01 | locus YPL240C, strain hsp82, hits give low values 1.02 | locus YPL241C, strain CIN2, hits give low values 1.01 | locus YPL256C, strain CLN2, hits give low values 1.05 | locus YPR119W, strain clb2, hits give low values 0.991 | locus YPR141C, strain kar3, hits give low values 1.01 | locus YPR163C, strain tif3, hits give low values 0.99 | locus YPR167C, strain met16, hits give low values 1 | strain wtn01, hits give low values 1.06
